For twelve compounds, Potency and outcome results are on record in PubChem BioAssay (Tox21).

Structures are written as SMILES. Where “and” joins values, the source holds several entries; their conditions need not be identical. Equal values may be shown once. Inconclusive results are not listed. More than one record can exist for a structure, and the calls need not agree. Calls of active or inactive are those of the source. Unless noted, calls come from the whole dose curve; as a rule, active = well fitted curve in the direction sought with a large enough effect in the repeat runs; inconclusive = weak or mixed curves; inactive = no such curve, though single readings can be large; an effect the other way counts as inactive or inconclusive.

Assay [1] in a line: qHTS assay to identify aromatase inhibitors - cell viability counter screen (AID 743084).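 Note: cells stimulated with testosterone during compound exposure; nearly all actives have a fitted effect of over 55% in size.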 Note: potency is the fitted concentration of half-maximal effect. A general note: In qHTS, concentration-response curves come from the screen itself.
In assay [2] the target is Aryl hydrocarbon receptor (Homo sapiens) (UniProt P35869). In words: qHTS assay to identify small molecule that activate the aryl hydrocarbon receptor (AhR) signaling pathway (AID 743085).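 Note: HG2L7.5c1 human HepG2 liver cells with stably integrated DRE-driven firefly reporter; series mostly up to about 70 µM; nearly all actives have a fitted effect of over 15% in size.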 The gist of the method:
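Stably transfected human liver carcinoma cells (HG2L7.5c1; 20 DRE-firefly luciferase) were incubated 5 h, dosed, and kept 24 h at 37C. Agonism was scored from increased luciferase luminescence.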

A short description of assay [3]: qHTS assay to identify small molecule that activate the aryl hydrocarbon receptor (AhR) signaling pathway - cell viability counter screen (AID 743086).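 Note: HepG2 liver cells carrying the AhR DRE luciferase reporter; series mostly up to about 70 µM; nearly all actives have a fitted effect of over 45% in size.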 The gist of the method: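 HepG2-AhR-luc (HG2L7.5c1) cells, 4000/well, treated 24 h at 37 C with compound; viability measured as CellTiter-Fluor fluorescence after 30 min in the same wells as the luciferase read.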

Assay [4] in a line: qHTS assay to identify small molecule antagonists of the peroxisome proliferator-activated receptor gamma (PPARg) signaling pathway - cell viability counter screen (AID 743194). Note: nearly all actives have a fitted effect of over 55% in size. Particulars: Potency: co-treated with 50 nM rosiglitazone. The gist of the method: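 Cytotoxicity counter screen in PPARg-bla HEK293H cells, same wells as reporter assay. Compounds plus 50 nM rosiglitazone (final) for 17 h at 37 C, then viability read by CellTiter-Glo luminescence.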

A short description of assay [5]: qHTS assay for small molecule agonists of the antioxidant response element (ARE) signaling pathway (AID 743202; active = well fitted activation curve with a large enough effect in the signal ratio in the repeat runs, not every such curve was filed as active; the % refers to the signal ratio; note: potency is the fitted concentration of half-maximal effect). The gist of the method: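 HepG2 ARE-bla reporter line, 2,000 cells/well; 5 h preincubation 37 C/5% CO2; compound (DMSO) 16 h 37 C; B/G FRET substrate 2 h RT; fluorescence intensity.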
A short description of assay [6]: qHTS assay for small molecule agonists of the antioxidant response element (ARE) signaling pathway - cell viability counter screen (AID 743203; calls by dose curve; note: nearly all actives have a fitted effect of over 55% in size; note: potency is the fitted concentration of half-maximal effect). The gist of the method: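 Luminescence read-out (CellTiter-Glo, 30 min at room temperature) measured cell viability in the same wells as the ARE beta-lactamase reporter. HepG2 ARE-bla cells were treated with compounds for 16 hrs at 37C/5% CO2.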

Assay [7] in a line: qHTS assay for small molecule activators of the heat shock response signaling pathway - cell viability counter screen (AID 743209). Note: nearly all actives have a fitted effect of over 50% in size. Note: potency is the fitted concentration of half-maximal effect. The gist of the method: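 HSE-bla HeLa; 1500 cells/well; overnight 37 C, 5% CO2; compound 5 h 37 C; LiveBLAzer B/G substrate 2.5 h RT; CellTiter-Glo 30 min RT; luminescence.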
A short description of assay [8]: qHTS assay for small molecule activators of the heat shock response signaling pathway (AID 743210; active = well fitted activation curve with a large enough effect in the signal ratio in the repeat runs, with a control signal flat, not every such curve was filed as active; the % refers to the signal ratio;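 note: HeLa cells with beta-lactamase reporter driven by heat shock elements; series mostly up to about 63 µM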). In outline:
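Beta-lactamase reporter read-out: FRET substrate fluorescence after 2.5 h at RT, following 5 h compound treatment at 37 C of HeLa cells carrying HSE-driven bla reporter; quantitative HTS format.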

Assay [9] is described as follows: qHTS assay to identify small molecule agonists of the peroxisome proliferator-activated receptor delta (PPARd) signaling pathway - cell viability counter screen (AID 743211). Note: nearly all actives have a fitted effect of over 55% in size. Note: potency is the fitted concentration of half-maximal effect. The gist of the method: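 In the same wells used for beta-lactamase reporter measurement, cytotoxicity is scored by CellTiter-Glo. HEK293H PPARd-bla cells receive compound for 17 h at 37C following a 5 h settling period.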

Assay [10] is described as follows: qHTS assay to identify small molecule antagonists of the peroxisome proliferator-activated receptor delta (PPARd) signaling pathway - cell viability counter screen (AID 743213). Note: nearly all actives have a fitted effect of over 50% in size. Note: potency is the fitted concentration of half-maximal effect. The gist of the method:
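PPARd-bla HEK293H cells were treated with compounds plus agonist L165041 (300 nM final) for 17 h at 37 C. Viability was then read in the same wells by CellTiter-Glo luminescence after 30 min at room temperature.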

The target of assay [11] is Bile acid receptor (Homo sapiens) (UniProt Q96RI1). In words: qHTS assay to identify small molecule antagonists of the farnesoid-X-receptor (FXR) signaling pathway (AID 743217; active = well fitted inhibition curve with a large enough effect in the signal ratio in the repeat runs, not every such curve was filed as active; the % refers to the signal ratio). The gist of the method:
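Read-out: beta-lactamase FRET fluorescence (LiveBLAzer B/G substrate, 2 h, room temperature) in GeneBLAzer FXR-UAS-bla HEK 293T cells. Compounds were co-dosed with 50 uM chenodeoxycholic acid (final) and incubated 16 h at 37 °C.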

Assay [12] is described as follows: qHTS assay to identify small molecule agonists of the farnesoid-X-receptor (FXR) signaling pathway - cell viability counter screen (AID 743218). Note: nearly all actives have a fitted effect of over 45% in size. The gist of the method:
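Luminescence from CellTiter-Glo, read after 30 min at RT, reports viability of GeneBLAzer FXR-UAS-bla HEK 293T cells treated 16 h with compounds in the wells used for the beta-lactamase reporter.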

For assay [13], the target named is Bile acid receptor (Homo sapiens) (UniProt Q96RI1). Kind of assay: qHTS assay to identify small molecule agonists of the farnesoid-X-receptor (FXR) signaling pathway (AID 743220; active = well fitted activation curve with a large enough effect in the signal ratio in the repeat runs, not every such curve was filed as active; the % refers to the signal ratio). In outline:
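FXR-UAS-bla HEK 293T cells carrying a UAS-driven beta-lactamase reporter were plated for 5 h at 37C/5% CO2, then exposed to DMSO-dissolved Tox21 10K compounds for 16 h at 37C. A LiveBLAzer B/G FRET substrate was loaded for 2 h at room temperature before fluorescence reading.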

The target in assay [14] is Vitamin D3 receptor (Homo sapiens) (UniProt P11473). In words: qHTS assay to identify small molecule agonists of the vitamin D receptor (VDR) signaling pathway (AID 743222; calls by dose curve). The gist of the method: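 Beta-lactamase reporter readout (LiveBLAzer B/G FRET, 2 h RT) in VDR-bla cells after 16 h compound treatment at 37C, 5% CO2; cells pre-incubated 4 h before pin transfer of DMSO solutions.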

The target in assay [15] is Peroxisome proliferator-activated receptor gamma (Homo sapiens) (UniProt P37231). Kind of assay: qHTS assay to identify small molecule antagonists of the peroxisome proliferator-activated receptor gamma (PPARg) signaling pathway (AID 743191; calls by dose curve; note: potency is the fitted concentration of half-maximal effect; nearly all actives have a fitted effect of over 30% in size). The gist of the method: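 GeneBLAzer PPARg UAS-bla HEK293H cells, 5 h post-plating, exposed to compounds 17 h at 37C. LiveBLAzer B/G FRET substrate added for 1 h at room temperature; beta-lactamase reporter read by fluorescence intensity.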

The nature of assay [16]: qHTS assay to identify small molecule antagonists of the farnesoid-X-receptor (FXR) signaling pathway - cell viability counter screen (AID 743221; active = well fitted cell-killing curve with a large enough effect in the repeat runs, not every such curve was filed as active; note: nearly all actives have a fitted effect of over 50% in size). The gist of the method:
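Here viability was scored by luminescence after CellTiter-Glo addition to wells already read for beta-lactamase. Prior treatment: compound plus CDCA (50 uM final), 16 h, 37 C, HEK 293T FXR-bla cells.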

In assay [17] the target is Peroxisome proliferator-activated receptor delta (Homo sapiens) (UniProt Q03181). In words: qHTS assay to identify small molecule agonists of the peroxisome proliferator-activated receptor delta (PPARd) signaling pathway (AID 743212; calls by dose curve). The gist of the method: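 Read-out: beta-lactamase FRET fluorescence after 2 h room-temperature incubation with LiveBLAzer B/G substrate. Cells were HEK293H carrying a UAS-bla reporter for PPARd, treated at 37 C with DMSO-dissolved compounds.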

Assay [18] has the same target. In words: qHTS assay to identify small molecule antagonists of the peroxisome proliferator-activated receptor delta (PPARd) signaling pathway (AID 743215; active = well fitted inhibition curve with a large enough effect in the signal ratio in the repeat runs, not every such curve was filed as active; the % refers to the signal ratio;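 note: cells stimulated with agonist L165041 at 300 nM final during compound exposure; series mostly up to about 62 µM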). In outline: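 HEK293H GeneBLAzer PPARd UAS-bla reporter cells; cpd + L165041 300 nM final, 17 h 37 C; LiveBLAzer B/G FRET substrate 2 h RT; fluorescence intensity read-out. Antagonist mode.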
Assay [19] addresses Vitamin D3 receptor (Homo sapiens) (UniProt P11473). Kind of assay: qHTS assay to identify small molecule antagonists of the vitamin D receptor (VDR) signaling pathway (AID 743223; active = well fitted inhibition curve with a large enough effect in the signal ratio in the repeat runs, not every such curve was filed as active; the % refers to the signal ratio). In outline: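 Inhibition of agonist-driven VDR signalling is scored in VDR-bla cells: 3 nM final 1alpha,25-dihydroxyvitamin D3 plus compound, 16 h at 37C, then beta-lactamase detection by FRET substrate fluorescence after 2 h.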

Peroxisome proliferator-activated receptor delta (Homo sapiens), sequence (Q03181 whole entry, looked up): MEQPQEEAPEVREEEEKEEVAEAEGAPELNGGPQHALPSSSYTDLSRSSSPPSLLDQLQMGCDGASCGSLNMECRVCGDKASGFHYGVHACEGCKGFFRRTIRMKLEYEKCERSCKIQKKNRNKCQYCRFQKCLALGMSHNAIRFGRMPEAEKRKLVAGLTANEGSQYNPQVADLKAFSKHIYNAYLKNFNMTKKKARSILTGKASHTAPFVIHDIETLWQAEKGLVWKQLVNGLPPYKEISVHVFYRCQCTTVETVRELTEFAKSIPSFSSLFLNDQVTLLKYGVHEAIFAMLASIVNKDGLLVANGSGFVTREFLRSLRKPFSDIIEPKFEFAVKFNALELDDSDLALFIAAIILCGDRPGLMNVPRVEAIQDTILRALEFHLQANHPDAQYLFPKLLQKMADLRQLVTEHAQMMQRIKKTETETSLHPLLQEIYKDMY
Vitamin D3 receptor (Homo sapiens), sequence (P11473 whole entry, looked up): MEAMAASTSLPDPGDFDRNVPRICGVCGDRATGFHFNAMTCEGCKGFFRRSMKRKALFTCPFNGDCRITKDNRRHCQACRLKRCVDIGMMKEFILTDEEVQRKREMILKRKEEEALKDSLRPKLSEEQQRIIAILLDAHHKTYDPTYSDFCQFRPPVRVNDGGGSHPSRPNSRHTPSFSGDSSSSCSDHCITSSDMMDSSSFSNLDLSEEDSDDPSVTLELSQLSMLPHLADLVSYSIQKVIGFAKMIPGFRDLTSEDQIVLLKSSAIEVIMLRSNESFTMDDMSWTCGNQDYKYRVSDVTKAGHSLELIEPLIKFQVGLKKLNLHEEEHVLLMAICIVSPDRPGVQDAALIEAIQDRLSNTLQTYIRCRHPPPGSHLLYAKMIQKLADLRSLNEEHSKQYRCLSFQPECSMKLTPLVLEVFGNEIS
Bile acid receptor (Homo sapiens), sequence (Q96RI1 whole entry, looked up): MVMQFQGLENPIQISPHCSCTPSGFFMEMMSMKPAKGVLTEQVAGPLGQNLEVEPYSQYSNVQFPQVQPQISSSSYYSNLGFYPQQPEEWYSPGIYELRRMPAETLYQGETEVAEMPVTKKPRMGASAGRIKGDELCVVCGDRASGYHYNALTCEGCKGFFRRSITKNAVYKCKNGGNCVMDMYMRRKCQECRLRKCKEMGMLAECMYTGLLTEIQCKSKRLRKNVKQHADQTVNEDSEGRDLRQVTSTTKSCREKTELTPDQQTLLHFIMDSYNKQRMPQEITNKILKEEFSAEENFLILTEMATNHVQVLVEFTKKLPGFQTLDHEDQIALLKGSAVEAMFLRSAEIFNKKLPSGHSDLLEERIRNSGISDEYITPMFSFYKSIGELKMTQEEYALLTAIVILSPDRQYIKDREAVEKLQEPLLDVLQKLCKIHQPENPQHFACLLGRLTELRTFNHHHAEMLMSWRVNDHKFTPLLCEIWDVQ
Aryl hydrocarbon receptor (Homo sapiens), sequence (P35869 whole entry, looked up): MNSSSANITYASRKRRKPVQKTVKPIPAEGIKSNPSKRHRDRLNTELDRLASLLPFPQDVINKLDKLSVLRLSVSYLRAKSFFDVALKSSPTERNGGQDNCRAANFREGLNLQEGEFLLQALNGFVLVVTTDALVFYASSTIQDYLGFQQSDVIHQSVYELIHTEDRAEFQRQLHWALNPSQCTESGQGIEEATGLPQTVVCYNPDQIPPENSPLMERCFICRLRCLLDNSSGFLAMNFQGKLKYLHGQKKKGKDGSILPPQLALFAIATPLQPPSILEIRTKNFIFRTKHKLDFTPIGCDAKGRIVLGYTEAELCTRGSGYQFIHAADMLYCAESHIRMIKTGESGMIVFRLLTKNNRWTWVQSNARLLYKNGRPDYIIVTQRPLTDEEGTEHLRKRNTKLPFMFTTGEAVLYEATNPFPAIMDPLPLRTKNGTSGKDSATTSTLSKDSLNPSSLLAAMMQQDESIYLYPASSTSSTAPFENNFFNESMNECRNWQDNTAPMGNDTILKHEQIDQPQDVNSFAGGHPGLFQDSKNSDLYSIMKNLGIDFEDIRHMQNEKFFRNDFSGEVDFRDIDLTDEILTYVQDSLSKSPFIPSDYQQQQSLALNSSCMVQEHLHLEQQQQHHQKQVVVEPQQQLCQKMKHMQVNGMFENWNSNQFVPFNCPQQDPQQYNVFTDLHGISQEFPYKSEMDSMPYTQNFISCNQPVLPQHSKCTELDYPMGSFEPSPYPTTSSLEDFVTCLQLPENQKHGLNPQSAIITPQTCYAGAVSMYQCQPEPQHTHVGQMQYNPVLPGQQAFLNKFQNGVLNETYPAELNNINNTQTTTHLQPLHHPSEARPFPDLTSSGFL
Peroxisome proliferator-activated receptor gamma (Homo sapiens), sequence (P37231 whole entry, looked up): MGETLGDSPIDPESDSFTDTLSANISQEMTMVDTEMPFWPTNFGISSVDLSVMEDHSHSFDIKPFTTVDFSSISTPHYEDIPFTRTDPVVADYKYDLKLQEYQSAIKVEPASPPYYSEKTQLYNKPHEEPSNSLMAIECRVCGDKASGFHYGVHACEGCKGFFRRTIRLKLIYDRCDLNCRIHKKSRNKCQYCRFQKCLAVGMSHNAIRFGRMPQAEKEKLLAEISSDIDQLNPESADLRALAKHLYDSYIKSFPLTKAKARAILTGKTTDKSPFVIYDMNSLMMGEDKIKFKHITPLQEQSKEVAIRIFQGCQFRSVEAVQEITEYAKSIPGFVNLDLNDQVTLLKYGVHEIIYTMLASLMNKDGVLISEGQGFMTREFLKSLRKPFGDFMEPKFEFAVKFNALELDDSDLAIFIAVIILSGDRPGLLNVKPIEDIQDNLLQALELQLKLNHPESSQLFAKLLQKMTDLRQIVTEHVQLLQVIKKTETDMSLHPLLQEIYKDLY

As for `C=CCN1CC[C@]23c4c5ccc(O)c4O[C@H]2C(=O)CC[C@@]3(O)[C@H]1C5`, the Potency result in assay [1], in [2], in assay [3], in assay [4], in assay [5] and in assay [6] was “inactive” each time. For the same compound, the Potency entry in [7], in assay [9], in [10], in assay [11] and in [12] was “inactive” throughout. Besides, the compound was called inactive in assay [8], in [13] and in assay [14].

As for `O=C(CCl)c1ccc(Cl)cc1Cl`, the Potency entry in assay [1], in [2], in assay [3] and in assay [11] was “inactive” each time. The Potency in assay [5] was 5.31 µM (active); in assay [6], “inactive and 26.6 µM (active)”; in assay [7], 8.41 µM (active); in [9], 18.8 µM (active); in assay [10], “inactive and 29.8 µM (active)”.

Regarding `CO/C=C(/C(=O)OC)c1ccccc1COc1cccc(C(F)(F)F)n1`, the Potency is 61.1 µM (active) in assay [1] and 4.36 µM (active) in [15]. Further, the Potency entry in assay [2], in [3], in assay [7], in assay [10], in assay [12] and in [16] was “inactive” each time. In addition, the result in assay [8], in [13] and in [14] was inactive.

Regarding `C=CC(=O)OC`, the Potency entry in assay [1], in assay [2], in [3], in [4], in [5] and in assay [6] was “inactive” in each case. In addition, the Potency entry in assay [7], in [10], in assay [11], in assay [12] and in assay [16] was “inactive” throughout. Moreover, the result in assay [8], in [13] and in assay [14] was inactive.

For the compound `CCC(COC(=O)c1cc(OC)c(OC)c(OC)c1)(c1ccccc1)N(C)C` (stereo not drawn), the Potency entry in assay [1], in assay [2], in assay [3], in assay [4], in assay [6] and in assay [7] was “inactive” in each case. For the same compound, the Potency result in assay [9], in assay [10], in [12] and in assay [16] was “inactive” throughout. The outcome in [8], in assay [17] and in assay [14] was inactive.

In the case of `CCCCCCCCCCOC(=O)c1ccccc1C(=O)OCCCCCCCCCC`, the Potency result in [1], in [2], in assay [3], in [4], in assay [5] and in [6] was “inactive” in each case. The Potency result in assay [7], in [9], in [10], in assay [18], in assay [11] and in assay [16] was “inactive” in each case. In addition, the result in assay [8], in assay [17] and in assay [13] was inactive.

With `CCCCCC[N+](=O)[O-]`, the Potency result in [1], in [2], in assay [3], in assay [6], in assay [7] and in assay [9] was “inactive” each time. Moreover, the Potency result in assay [10], in [11], in assay [12] and in [16] was “inactive” each time. In addition, the compound was classed as inactive in [8], in [13] and in [14].

For `CCCC(Cn1cncn1)c1ccc(Cl)cc1Cl` (stereo not drawn), the Potency result in assay [1], in [2], in [3], in assay [6], in [10] and in assay [18] was “inactive” in each case. Further, the Potency result in assay [12] and in [16] was “inactive” in each case. Moreover, the call in [8], in assay [17], in assay [13] and in [14] was inactive.

With `O=C1CN=C(c2ccccc2)c2cc(Cl)ccc2N1CC1CC1`, the Potency entry in [1], in assay [2], in assay [3], in assay [4], in assay [6] and in assay [7] was “inactive” throughout. The Potency result in assay [9], in [10] and in assay [16] was “inactive” in each case. Further, the Potency in [5] was 32.2 µM (active). In addition, the call in assay [14] and in assay [19] was inactive.

As to `Clc1cccc2ccccc12`, the Potency entry in assay [1], in assay [2], in [3], in assay [4], in assay [5] and in assay [6] was “inactive” each time. In addition, the Potency entry in assay [7], in assay [10], in [12] and in assay [16] was “inactive” throughout. Besides, the result in assay [8], in assay [17] and in assay [14] was inactive.

For the compound `CC(C)N(CCC(C(N)=O)(c1ccccc1)c1ccccn1)C(C)C` (stereo not drawn), the Potency result in assay [1], in assay [2], in assay [3], in assay [4], in assay [5] and in assay [6] was “inactive” throughout. Moreover, the Potency result in assay [9], in assay [10], in [18], in [12] and in [16] was “inactive” each time. The compound was called inactive in assay [8], in [17], in assay [14] and in assay [19].

For the compound `CC1(C)[C@H](C=C(Cl)Cl)[C@@H]1C(=O)O[C@@H](C#N)c1cccc(Oc2ccccc2)c1`, the Potency result in [1], in [2], in assay [3], in [4], in assay [5] and in assay [7] was “inactive” each time. For the same compound, the Potency entry in [9], in assay [10], in [12] and in assay [16] was “inactive” each time. In addition, the call in assay [14] and in [19] was inactive.
